Test results reported in PubChem BioAssay AID624351 (Southern Research Specialized Biocontainment Screening …, 2012).
The whole screen tested about 2,400 compounds, of which about 1,400 (58%) were called active. The set was probably picked from earlier hits. The list shows a part of the results. A number with no mark means an inactive call.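 How the source made its calls: active means inhibition of 30% or more at any tested dose; inconclusive means primary hits over the limit that were never retested; inactive means the rest.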

Assay: coupled detection enzyme interference, dose response, artefact control for MgcRacGAP inhibitor project, biochemical, coupled enzyme counter-screen (AID 624351);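 further: signal is the ADP detection kit reading of free GDP without any GAP enzyme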;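 on inhibition: 0% = median positive control wells and 100% = median negative control wells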
Settings: ADP Hunter coupled enzyme counter-screen, fluorescence, no MgcRacGAP; series mostly up to 80 µM; inhibition: at the top concentration

Row | Structure (SMILES) | inhibition | IC50
1 | COc1nc(N)nc(NC(=O)c2cccs2)c1N=O | 2.46% | 
2 | COc1cccc(NC2=C(C#N)C(=O)NC(c3cccc(OC)c3O)S2)c1 (configuration not stated) | 4.84% | 
3 | CCOC(=O)c1ccc(S(=O)(=O)Nc2nc3cc(S(=O)(=O)NC4=NCCCCC4)ccc3s2)cc1 | 2.82% | 
4 | Cc1nc(N)sc1-c1ccccc1 |  | 80.8 µM (active)
5 | COc1cc(CN(C)CCc2ccccn2)cc(OC)c1OC | 26.4% | 
6 | O=C(COc1ccccc1[N+](=O)[O-])N/N=C/c1ccc(O)cc1 |  | 70.9 µM (active)
7 | CCCCCC(=O)Nc1cc(S(=O)(=O)O)cc2cc(S(=O)(=O)O)cc(O)c12 | 17.7% | 
8 | CCCC1=NN2C(=N)/C(=C\c3ccc(SCc4ccco4)o3)C(=O)N=C2S1 | -0.24% | 
9 | COC(=O)CC1SC(=O)NC1=Nc1ccc(O)cc1 (configuration not stated) |  | 60.2 µM (active)
10 | O=C1C(Nc2ccc(O)cc2)=C/C(=N/S(=O)(=O)c2cccs2)c2ccccc21 |  | 50.8 µM (active)
11 | COc1ccc(NC(=O)c2cc3ccc(O)cc3o/c2=N\O)cc1 |  | 57.4 µM (active)
12 | CCc1ccc(O)c(N=Cc2cccc(C)c2O)c1 |  | 50.5 µM (active)
13 | c1csc(CNc2ccc3c(c2)OCCO3)c1 |  | 69.2 µM (active)
14 | CCOc1cc(/C=N/NC(=O)Nc2ccccc2)ccc1O |  | 33 µM (active)
15 | COc1cc(/C=N/NC(=O)C(C)Nc2n[nH]c(=O)[nH]c2=O)ccc1O (configuration not stated) |  | 69.5 µM (active)
16 | CCC(=O)c1ccccc1OCCN1CCN(CC)CC1 | 23.5% | 
17 | COc1ccc(O)c(C(c2c(C)[nH][nH]c2=O)c2c(C)[nH][nH]c2=O)c1 | -23.8% | 
18 | O=[N+]([O-])c1ccccc1OCCNCc1ccccc1 | -0.42% | 
19 | O=C(N/N=C/c1ccc(O)c(O)c1)c1ccc(-n2cnnn2)cc1 |  | 18.7 µM (active)
20 | Cn1cccc1/C=N/N1CCN(c2ccccc2)CC1 |  | 78.7 µM (active)
21 | COc1cc2c(cc1OC)C1(CCCC1)C(N)=C2C#N |  | 57.3 µM (active)
22 | COc1ccc(N2CCCC2)c(NC(=O)c2ccc([N+](=O)[O-])o2)c1 | -8.67% | 
23 | Oc1ccc(N2CCN(c3ccnc4cc(Cl)ccc34)CC2)cc1 |  | 53.3 µM (active)
24 | CCOc1cc(/C=C(\C#N)c2[nH]nc(N)c2C#N)ccc1O |  | 45.7 µM (active)
25 | COc1cccc(OC)c1OCCCN1CCOCC1 | 15.1% | 
26 | COc1cc(/C=N/NC(=O)CNC(=O)c2cccs2)ccc1O |  | 38.4 µM (active)

Row | Structure (SMILES) | inhibition | IC50
27 | O=C(Oc1ccc2c(c1)OCO2)c1ccc(Br)c(S(=O)(=O)N2CCOCC2)c1 | 5.16% | 
28 | CCN(Cc1ccccc1)c1ccc(/C=N/N2CCOCC2)cc1 |  | 57.8 µM (active)
29 | COc1cc2c(cc1OC)C(/C=C/c1ccco1)=NCC2 | 3.65% | 
30 | CC(=O)Nc1cccc(NC(=O)c2cccc(-c3ccc(O)cc3)c2)c1 |  | 59.1 µM (active)
31 | Nc1ccc2c(c1)Cc1cc(N)c(Br)cc1-2 |  | 7.05 µM (active)
32 | Cc1cc(/C=C2\SC(=S)NC2=O)c(C)[nH]1 | 10.3% | 
33 | Cc1cc(C)cc(-n2c3nc4ccccc4nc3c3c(=O)n(Cc4ccco4)cnc32)c1 | -1.1% | 
34 | Cc1cccc(N2C(=O)/C(=C\c3ccc(C(=O)O)cc3)c3ccccc3C2=O)c1 | 2.03% | 
35 | O=C(N/N=C/c1sc2ccccc2c1O)c1cccc2ccccc12 |  | 60.6 µM (active)
36 | COc1cc(/C=N/n2nnnc2N)ccc1O |  | 18.4 µM (active)
37 | COc1cc(/C=N/NS(=O)(=O)c2ccc(C)c([N+](=O)[O-])c2)ccc1O |  | 37.1 µM (active)
38 | c1ccc2c(c1)c1c(c3ccccc32)CN2CCCC2C1 (configuration not stated) | -11.7% [at 10 µM] | 
39 | COc1cc(-c2cc(-c3ccc(O)cc3)nc(N)c2C#N)ccc1O |  | 51.6 µM (active)
40 | Oc1ccc(/C=N/Nc2cccc(Cl)n2)c(O)c1 |  | 25.6 µM (active)
41 | CC(C)(c1ccccc1)c1ccc(OCC(O)CNC2CCN(Cc3ccccc3)CC2)cc1 (configuration not stated) | 27.9% | 
42 | Cc1cc(SCC(=O)c2ccc(O)c(O)c2)nc2ccccc12 |  | 58.9 µM (active)
43 | CN(C)CCCC1Sc2ccccc2Sc2ccccc21 (configuration not stated) | 13.6% | 
44 | COc1cc(/C=N/NC(=O)c2cc(-c3ccccc3OC(C)C)nc3ccccc23)ccc1O | 29.6% | 
45 | COc1cc(/C=C2\SC(N)=NC2=O)cc(Cl)c1O |  | 45.7 µM (active)
46 | COc1nc(Nc2ccc(O)cc2)nc(OC(C(F)(F)F)C(F)(F)F)n1 |  | 39 µM (active)
47 | O=C(c1ccc(Cl)c(S(=O)(=O)N2CCCCCC2)c1)N1CCN(c2ccc(O)cc2)CC1 |  | 34.3 µM (active)
48 | COc1cc(/C=C/C(=O)OCC(=O)NNC(=O)c2cc(Cl)ccc2OC)ccc1O |  | 55.8 µM (active)
49 | Cc1cc(C)c2c(=N)c3ccccc3n(CCCCCCCCn3c4ccccc4c(=N)c4c(C)cc(C)nc43)c2n1 | 25.6% | 
50 | CN(C)c1ccc(N=Cc2nc(-c3ccccc3)oc2OC(=O)c2ccccc2)cc1 | 12% | 
51 | CCOC(=O)c1[nH]c2ccccc2c1NC(=S)Nc1ccccc1 |  | 45.1 µM (active)
52 | COc1ccc(C)cc1NC(=O)C(NCC(O)c1ccccc1)c1ccccc1 (configuration not stated) | 25.3% | 

Row | Structure (SMILES) | inhibition | IC50
53 | O=S(=O)(c1ccc(Cl)c(NC(=S)N/N=C/c2ccc(O)cc2)c1)N1CCOCC1 |  | 48.7 µM (active)
54 | O=C(Nc1ccc(O)cc1)c1ccccc1OCc1ccccc1 |  | 44.8 µM (active)
55 | CCOc1cc(/C=N/NC(=O)c2ccc(NC(=O)C3CC3)cc2)ccc1O |  | 83.2 µM (active)
56 | Cc1nonc1C(=O)N/N=C/c1ccc(O)c(O)c1 |  | 17.7 µM (active)
57 | COc1cc(N)c2ncccc2c1SC |  | 51.2 µM (active)
58 | Nc1ccccc1Nc1ccccc1 |  | 34 µM (active)
59 | COc1ccc(Oc2c(-c3ccc(O)cc3O)n[nH]c2C)cc1 |  | 49.1 µM (active)
60 | C/C(=N/Nc1ccc(C(=O)O)cc1)c1ccc2c(c1)Nc1ccccc1S2 |  | 51.3 µM (active)
61 | Nc1ccc(-c2nc3ccc(N)cc3o2)cc1 |  | 44.4 µM (active)
62 | O=C(O)C1CCN(Cc2cnn(-c3ccccc3)c2-n2cccc2)CC1 | 2.8% | 
63 | COc1cc(/C=N/NC(=O)C2CCN(CC(O)COCc3ccccc3)CC2)ccc1O (configuration not stated) |  | 34.1 µM (active)
64 | COc1ccc(CNCC(=O)Nc2ccccc2-n2cccc2)cc1 | 8.24% | 
65 | O=C(Cc1cccs1)N/N=C\c1ccc(O)cc1 |  | 42.6 µM (active)
66 | O=C(N/N=C/c1ccc(O)c(O)c1)C1c2ccccc2Oc2ccccc21 |  | 51 µM (active)
67 | COc1cc(/C=N/NC(=O)c2cn(-c3cccc(C)n3)cn2)ccc1O |  | 37.3 µM (active)
68 | CCN(CC)CCNc1ccc(C)c2sc3ccc(O)cc3c(=O)c12 |  | 33.2 µM (active)
69 | COC(=O)c1ccc2c(c1)C(C)(C)C(/C=C/c1ccc(OC)c(OC)c1OC)=[N+]2C | -4.4% | 
70 | Cc1cc(NCCCCCCCNc2cc(C)nc3cc([N+](=O)[O-])ccc23)c2ccc([N+](=O)[O-])cc2n1 | 20.3% | 
71 | Oc1ccc(Cl)cc1N=Cc1sc2ccccc2c1Cl |  | 21.4 µM (active)
72 | C[C@H]1CCC/C=C/[C@@H]2C[C@H](O)C[C@H]2[C@H](O)[C@H](S(=O)c2ccc(O)cc2)CC(=O)O1 (some centres not stated) | 24.2% | 
73 | O=C(CNC(=O)c1cccnc1)N/N=C/c1ccc(O)cc1O |  | 82 µM (active)
74 | Cc1cc(C)c(OCC(O)CN2CCN(C(=O)c3ccccc3)CC2)c(C)c1 (configuration not stated) | 15.7% | 
75 | CCCS(=O)(=O)N1CCN(C2CCC(C)CC2)CC1 (configuration not stated) | 15.8% | 
76 | COc1ccccc1/C=C1/C(=O)N(c2ccccc2)N=C1C | -0.06% | 
77 | N#Cc1ccccc1OCCCN1CCC(Cc2ccccc2)CC1 | 15.2% | 
78 | O=C(CN1CCN(c2ccccn2)CC1)Nc1ccc(F)cc1 | 25.8% | 

Row | Structure (SMILES) | inhibition | IC50
79 | COc1ccc(NC2CCCN(C(=O)COc3ccc(C(C)=O)cc3)C2)cc1 (configuration not stated) |  | 74.9 µM (active)
80 | COC(=O)C1C(O)=C(C=Nc2ccc(N)cc2)C(=O)CC1(C)C (configuration not stated) |  | 57.5 µM (active)
81 | Cc1cc(C)c(S(=O)(=O)Nc2ccc(O)cc2)c(C)c1 |  | 68.4 µM (active)
82 | CCN(CC)Cc1cc(Nc2c3ccccc3nc3c4ccccc4n(C)c23)cc(CN(CC)CC)c1O |  | 20.9 µM (active)
83 | C=CCc1cc(C)ccc1OCCCn1ccnc1 | 24.9% | 
84 | COc1cc(/C=N/N(C)c2ccccc2)cc(Cl)c1O |  | 37.7 µM (active)
85 | O=C(Nc1nc(-c2ccncc2)cs1)C1COc2ccccc2O1 (configuration not stated) | -0.97% | 
86 | CCN1CCN(CCOc2cccc(Cl)c2Cl)CC1 | 20.8% | 
87 | COc1cc(/C=N/N2C(=O)c3ccccc3C2=O)ccc1O |  | 41.6 µM (active)
88 | C/C(=N\NC(=O)c1cccc(N/N=C(\C)c2cc(O)ccc2O)c1)c1cc(O)ccc1O |  | 75.5 µM (active)
89 | Cc1ccc(Nc2n[nH]c(=S)s2)cc1 |  | 50.6 µM (active)
90 | Cc1cc(-c2ccccc2)nc2c(Br)c(=O)[nH]n12 | 3.62% | 
91 | O=S(=O)(c1ccc2ccccc2c1)N1CCN(c2ccc(O)cc2)CC1 |  | 39.5 µM (active)
92 | Cc1cccc(-n2nc3c(c2NC(=O)c2ccco2)CSC3)c1C | 0.97% | 
93 | COc1ccc(C(=O)/C=C/c2ccc(O)cc2)c2c1CC(O)C(C)(C)O2 (configuration not stated) |  | 52.3 µM (active)
94 | CCOc1cc(CNc2ccc(N3CCOCC3)cc2)cc(Br)c1OCC |  | 16.9 µM (active)
95 | NNc1cc([N+](=O)[O-])cc2c1C(=O)N(Cc1ccccc1)S2=O (configuration not stated) | -2.56% | 
96 | COc1ccc(Br)cc1CN1CCN(Cc2c[nH]c3ccccc23)CC1 | 23.5% | 
97 | CSc1sccc1/C=C(/C#N)C(=O)c1ccco1 | 3.74% | 
98 | COc1ccc(NC2CCCN(C(=O)c3cccc(N4CCNC4=O)c3)C2)cc1 (configuration not stated) |  | 81.2 µM (active)
99 | Cc1ccc(NC(=O)CNCC(c2ccccc2)N(C)C)cc1F (configuration not stated) | 21.2% | 
100 | COc1ccc(NC(=O)NS(=O)(=O)c2ccc(C)cc2)cc1OC |  | 25.5 µM (active)
101 | COc1ccc(CN2CCN(Cc3ccc4ccccc4c3)CC2)cc1OC | 15% | 
102 | CCN(CC)c1ccc(NC(=O)COC(=O)Cc2ccsc2)cc1 |  | 42.9 µM (active)
